Results on one molecule are retold here after PubChem BioAssay AID2283336 (EPA ToxCast).

This assay addresses Kcnn1 (gene 54261) (UniProt P70606). As to the kind of experiment: NVS_IC_rKCaCh: NovaScreen (NVS) Ion Channel Assay for Potassium Channel, Ca2+ Act., VI (KCaCh). As to the method: NVS_IC_rKCaCh is a biochemical, single-readout assay that uses extracted gene-proteins from Rat forebrain membranes in a tissue-based cell-free assay. Measurements were taken 1 hour after chemical dosing in a 96-well plate.NVS_IC_rKCaCh is one of one assay component(s) measured or calculated from the NVS_IC_rKCaCh assay. It is designed to make measurements of radioligand binding, a form of binding reporter, as detected with scintillation counting signals by Filter-based radiodetection technology.Data from the assay component NVS_IC_rKCaCh was analyzed into 1 assay endpoint. This assay endpoint, NVS_IC_rKCaCh, was analyzed in the positive analysis fitting direction relative to DMSO as the negative control and baseline of activity. […] Furthermore, this assay endpoint can be referred to as a primary readout, because the performed assay has only produced 1 assay endpoint. […]
Binding assays used specific radioligands (tritiated, iodinated) with non-radioactive competitive displacement ligands in agonist or antagonist protocols (as indicated) and various reference compounds and inhibitors to titrate specific binding to receptors and transporters. Most enzyme assays (CYPs, kinases, phosphatases, proteases, HDACs) used recombinant protein and specific substrates (fluorescence mostly, some colorimetric and radioactive) and inhibitors, followed by a biochemical separation of substrate and product. […]

Inconclusive results are not listed. The source made the active and inactive calls. The calls were made as follows: active = hit-call score of the fitted dose curve at least 0.9, where 1 is the maximum; inconclusive = response in the unintended direction; inactive = score below 0.9.

Sequence of Kcnn1 (gene 54261) (P70606 whole entry, looked up): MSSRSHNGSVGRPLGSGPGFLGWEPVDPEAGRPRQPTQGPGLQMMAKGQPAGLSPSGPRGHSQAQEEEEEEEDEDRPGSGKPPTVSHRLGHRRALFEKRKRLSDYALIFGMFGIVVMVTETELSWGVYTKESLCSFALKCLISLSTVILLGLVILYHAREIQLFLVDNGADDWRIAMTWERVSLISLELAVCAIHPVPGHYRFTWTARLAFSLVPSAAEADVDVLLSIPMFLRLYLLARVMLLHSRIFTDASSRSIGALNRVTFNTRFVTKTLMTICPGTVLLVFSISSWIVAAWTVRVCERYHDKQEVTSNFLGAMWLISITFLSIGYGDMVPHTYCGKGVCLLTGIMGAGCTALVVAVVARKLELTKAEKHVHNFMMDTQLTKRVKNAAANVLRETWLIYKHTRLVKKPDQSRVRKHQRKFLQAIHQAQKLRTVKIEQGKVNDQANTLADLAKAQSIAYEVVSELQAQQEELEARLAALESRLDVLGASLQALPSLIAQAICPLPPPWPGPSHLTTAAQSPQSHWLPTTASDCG

For the molecule `CN(C)c1ccc(C(=C2C=CC(=[N+](C)C)C=C2)c2ccc(N(C)C)cc2)cc1`, the AC50 (commonly the concentration giving half of the maximal activity seen) is 16.5 µM (active).
